# Measurements reported in PubChem BioAssay AID1792 (The Scripps Research Institute Molecular Screening Center, 2009).
# In all, about 16,000 compounds went through this assay and about 130 (0.81%) were called active. The full list was thinned out, with actives kept by preference. Values without a mark were called inactive. No stated cut-off is given here; in the data, active means inhibition above about 75%; inactive means the rest.
# Target: NADPH oxidase 1 (Homo sapiens) (UniProt Q9Y5S8)
# Experiment: inhibitors of human NADPH oxidase 1 (Nox1) (AID 1792)
# Settings: HT29 cells, luminol chemiluminescence ROS; at 6.7 µM; active compounds read high
# Chain of NADPH oxidase 1 (Homo sapiens) (Q9Y5S8 whole entry, looked up): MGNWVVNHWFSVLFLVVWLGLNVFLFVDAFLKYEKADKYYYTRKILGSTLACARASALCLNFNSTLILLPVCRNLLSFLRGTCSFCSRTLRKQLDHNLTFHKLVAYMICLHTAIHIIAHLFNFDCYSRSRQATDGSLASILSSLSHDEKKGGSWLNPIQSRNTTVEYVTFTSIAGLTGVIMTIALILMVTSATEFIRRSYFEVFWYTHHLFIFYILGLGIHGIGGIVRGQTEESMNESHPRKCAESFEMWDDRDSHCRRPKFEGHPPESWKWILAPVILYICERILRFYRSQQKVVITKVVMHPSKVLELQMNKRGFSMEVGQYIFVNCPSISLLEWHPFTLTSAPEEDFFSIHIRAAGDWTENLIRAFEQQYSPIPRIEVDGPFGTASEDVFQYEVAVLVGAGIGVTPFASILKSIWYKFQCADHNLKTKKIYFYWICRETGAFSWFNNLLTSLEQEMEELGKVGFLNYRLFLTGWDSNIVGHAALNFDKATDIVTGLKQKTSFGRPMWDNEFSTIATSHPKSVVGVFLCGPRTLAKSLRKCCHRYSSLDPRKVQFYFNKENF
row,Structure (SMILES),inhibition
1,CSc1ccc(C(F)(F)F)cc1NC(=S)Nc1ccccc1,-18%
2,CN(NS(=O)(=O)CS(C)(=O)=O)c1ncccc1[N+](=O)[O-],-4.72%
3,OC(CNCc1ccc2c(c1)OCO2)COc1ccccc1 (stereo unspecified),-16.2%
4,O=C(N[C@@H](Cc1ccc(O)cc1)C(=O)O)OCc1ccccc1,-6.06%
5,Cc1nnsc1C(=O)N/N=C/c1ccccc1Cl,26.6%
6,Cn1nnnc1SCC(=O)Nc1ccc(OC(F)(F)F)cc1,12%
7,O=S(=O)(Oc1ccc(C2SCCS2)cc1)c1ccc(Br)cc1,10.3%
8,O=S(=O)(Cc1nnc(-c2cc(Cl)cc(Cl)c2)o1)c1ccc(Cl)cc1,-4.49%
9,O=C(O)CC1(CC(=O)NCc2ccco2)CCCCC1,-9.49%
10,COC(OC)c1ccnc(SCC(=O)Nc2ccc(C(C)C)cc2)n1,-5.58%
11,COc1ccccc1C1CCN(c2ccc([N+](=O)[O-])cn2)CC1,18%
12,Cc1ccc(CC(=O)c2cccnc2)cc1,13.9%
13,FC(F)(F)c1cnc(NN=C2CCSCC2)c(Cl)c1,-21.6%
14,Cc1ncn2cc(-c3ccc(Cl)cc3Cl)[nH]c(=O)c12,-12%
15,O=C(O)c1cc(=O)[nH]c2c(Cl)cc(Cl)cc12,-17.9%
16,Cc1cc(C(=O)NCCNS(=O)(=O)c2ccc(Cl)cc2)c(C)o1,2.68%
17,O=c1c(-c2nc(-c3ccc(C(F)(F)F)cc3)no2)cnc2n1CCS2,-4.83%
18,O=C1c2ccccc2O[C@@H](c2ccccc2)[C@@H]1NC1CCCCC1,-19.7%
19,Cn1c(=O)c(/C(N)=N/OC(=O)c2ccccc2Cl)cn(-c2ccccc2)c1=O,-28.3%
20,CC(=O)N1CCc2cc(NC(=S)Nc3ccccc3Cl)ccc21,11.8%
21,CC1CN=C(N(Cc2cccnc2)C(=O)Nc2ccc(Cl)c(Cl)c2)S1 (stereo unspecified),11.1%
22,O=C(Nc1ccccc1)N1CCN(Cc2ccccc2)CC1,-18.5%
23,COC(=O)c1ccccc1N(C)C(=O)c1cc(OC)c(OC)c(OC)c1,-18%
24,O=C1OC2(CCCCC2)OC1c1ccccc1 (stereo unspecified),-30.5%
25,FC(F)(F)c1cc(-c2ccc(Br)cc2)n[nH]1,-47%
26,CC(=O)NC(Cc1c[nH]c2ccccc12)C(=O)O (stereo unspecified),-15.3%

row,Structure (SMILES),inhibition
1,Cc1ccc(CSC(=N)N)cc1,-35.4%
2,Cc1oc(-c2ccc(Cl)cc2)cc1C(=O)N1CCOCC1,4.54%
3,COC(=O)c1cccc(CSc2ncccc2C(=O)O)c1,-48.1%
4,COc1ccc(OC)c(CCCc2cc(OC)ccc2OC)c1,-22.8%
5,COC(=O)c1ccc(/C=C2\C(=O)Nc3ccccc32)n1-c1ccc(F)cc1,-9.26%
6,Cc1oc(-c2ccc(Cl)cc2)cc1C(=O)O/N=C(\N)Cc1nc2cccnc2n1C1CC1,86.4% (active)
7,CCOC(=O)/C(=N/Nc1ccccc1)C(C)=N,-20%
8,O=C(NCc1csc(-c2cccs2)n1)Nc1ccccc1-c1ccccc1,11.9%
9,O=C(c1ccccc1I)c1c[nH]c2ccccc12,13.6%
10,c1ccc(CN2CCN(Cn3nnc4ccccc43)CC2)cc1,-54.1%
11,O=C(Nc1ccc(C(F)(F)F)cn1)c1ccc(Oc2cc(Cl)cc(Cl)c2)o1,-58.2%
12,N#CNC(N)=Nc1cc(Cl)ccc1Cl,-53.6%
13,CCOC(=O)N1CCN(CC(O)COc2ccc(OC(F)(F)F)cc2)CC1 (stereo unspecified),-47.2%
14,CCCCOC(=O)c1ccc(-c2ccccn2)s1,-10.4%
15,CC(=O)Nc1ccc(NC(=O)c2cc(C)ccc2[N+](=O)[O-])c(C)c1,-28.7%
16,N#Cc1c(C2CCCCC2)[nH]c(=S)[nH]c1=O,-8.73%
17,O=C(CSC(=S)N1CCCCC1)c1c(F)cccc1F,16%
18,CCCCNC(=O)OCCSCCS(=O)(=O)c1ccc(Cl)cc1,-35%
19,O=C(O)CC(CC(=O)Oc1ccccc1N1CCCCC1)c1ccccc1 (stereo unspecified),-24.8%
20,O=C(NCc1ccccc1)c1cc2sccc2s1,-33%
21,Fc1ccc(NC(=S)N2CCN=C2Nc2ccc(F)cc2)cc1,-49.7%
22,CC(C)c1ccc(N2C(=O)/C(=C\c3ccc(-c4ccc([N+](=O)[O-])cc4)o3)SC2=S)cc1,-23.7%
23,CC1=CC(=O)C(CCC2=CC(=O)C(C)=CC2=O)=CC1=O,87.8% (active)
24,O=C(O)C#Cc1cccc2ccccc12,-49.7%
25,O=C(NC(=S)Nc1nc(-c2ccc(Cl)cc2)cs1)C1CC1,-57.1%
26,O=C(Cn1nnc2ccccc21)NCCSCc1ccco1,16.2%

row,Structure (SMILES),inhibition
1,CC(C)(C)OC(=O)n1ccc2cc(Br)ccc21,-51.3%
2,N#Cc1ccc(N2CCN(C(=O)c3ccco3)CC2)cc1,-5.71%
3,NS(=O)(=O)c1cc(C(F)(F)F)cc(C(F)(F)F)c1,-30.4%
4,N/C(=N\OS(=O)(=O)c1ccc(C(F)(F)F)cc1)C1CSCCS1 (stereo unspecified),-14.1%
5,C=C(C)c1cccc(C(C)(C)NC(=O)CC(C)=O)c1,-17.3%
6,COc1ccc(/C(C)=N/Nc2c([N+](=O)[O-])cc(C(F)(F)F)cc2[N+](=O)[O-])cc1CC#N,-38.4%
7,COc1cc(-c2n[nH]c(=S)n2Cc2ccccc2)cc(OC)c1OC,-31.5%
8,CCOC(=O)c1cc(C)nc(Sc2ccccc2NC(=O)Nc2ccc(Cl)cc2)c1C#N,34.3%
9,Cc1ccc(C(=O)N2CCN(c3cccc4[nH]ccc34)CC2)cc1,76% (active)
10,CC(=O)Nc1cccc(-n2nnc(SCC(=O)c3cc(-c4ccccc4)no3)n2)c1,-33.7%
11,O=C(O)c1ncoc1-c1cccc(Cl)c1,-52.4%
12,CC(C)CC(NC(=O)OC(C)(C)C)C(=O)OCc1ccc(CC(=O)O)cc1 (stereo unspecified),-5%
13,O=C(Oc1ccccc1N1CCCCC1)c1sc2ccccc2c1Cl,85.7% (active)
14,CCCCc1ccc(S(N)(=O)=O)cc1,-14.9%
15,CN(Cc1nnc(-c2ccc3ccccc3c2)o1)c1nnc(C(F)(F)F)s1,10.6%
16,O=C(Cn1c(=Nc2ccc(F)cc2)oc2ccccc2c1=O)c1ccccc1,-0.92%
17,Cc1[nH]c2c(F)cc(F)cc2c(=O)c1I,-29.2%
18,CN(C)NC(=O)c1csnc1-c1c(Cl)cccc1Cl,-20.2%
19,CSc1nsc(SC)c1C(=O)Nc1cc(C(F)(F)F)cc(C(F)(F)F)c1,-44%
20,CC(C)(C)c1cc(NC(=O)/C(C#N)=C/c2cccc(Cl)c2Cl)c(C(N)=O)s1,-9.18%
21,CN(C)/C=N/NC(=O)c1nc(-c2cccc(-n3cccc3)c2)no1,18.8%
22,NNC(=O)c1ccc(Cl)cc1Cl,-29.6%
23,COc1cc(C=C(C#N)C#N)cc(OC(C)=O)c1OC(C)=O,93.6% (active)
24,O=S(=O)(c1ccc2c(c1)OCCO2)N1CCN(c2ccc(C(F)(F)F)cn2)CC1,-13.2%
